# PubChem BioAssay
# Calls of active or inactive are those of the source.
# Key:
# [1] = small molecules captured by biotinylated probe aFSTL3 – biochemical, small-molecule microarray, fluorescence 635/667, stem cell growth factor project, primary screen (AID 1064); settings: higher = more signal;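 also: measures binding of the biotinylated anti-FSTL3 antibody to printed compounds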
# [2] = binders from COS7 lysate, DM2A8 probe, primary screen, torsin A project, cell lysate, small-molecule microarray, fluorescence 635/667 (AID 1065); settings: higher = more signal, COS7 lysate expressing mutant human TOR1A
# [3] = small molecules captured by biotinylated probe aFGF2 – biochemical, small-molecule microarray, fluorescence 635/667, stem cell growth factor project, primary screen (AID 1067); settings: higher = more signal;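 also: measures binding of biotinylated aFGF2 protein to printed compounds on slides; z-score merges feature fluorescence and signal-to-noise across triplicate slides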
# [4] = small molecules captured by biotinylated probe aFGF10 – biochemical, small-molecule microarray, fluorescence 635/667, stem cell growth factor project, primary screen (AID 1071); settings: higher = more signal;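 also: score merges 667 nm spot intensity and signal to noise from triplicate slides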
# [5] = target: Neurogenic locus notch homolog protein 2 (Homo sapiens) (UniProt Q04721); experiment: small molecules binding Notch2 protein – biochemical, small-molecule microarray, 635 nm fluorescence, stem cell growth factors, primary screen (AID 1073); settings: higher = more signal
# Chain of Neurogenic locus notch homolog protein 2 (Homo sapiens) (Q04721 whole entry, looked up, canonical isoform): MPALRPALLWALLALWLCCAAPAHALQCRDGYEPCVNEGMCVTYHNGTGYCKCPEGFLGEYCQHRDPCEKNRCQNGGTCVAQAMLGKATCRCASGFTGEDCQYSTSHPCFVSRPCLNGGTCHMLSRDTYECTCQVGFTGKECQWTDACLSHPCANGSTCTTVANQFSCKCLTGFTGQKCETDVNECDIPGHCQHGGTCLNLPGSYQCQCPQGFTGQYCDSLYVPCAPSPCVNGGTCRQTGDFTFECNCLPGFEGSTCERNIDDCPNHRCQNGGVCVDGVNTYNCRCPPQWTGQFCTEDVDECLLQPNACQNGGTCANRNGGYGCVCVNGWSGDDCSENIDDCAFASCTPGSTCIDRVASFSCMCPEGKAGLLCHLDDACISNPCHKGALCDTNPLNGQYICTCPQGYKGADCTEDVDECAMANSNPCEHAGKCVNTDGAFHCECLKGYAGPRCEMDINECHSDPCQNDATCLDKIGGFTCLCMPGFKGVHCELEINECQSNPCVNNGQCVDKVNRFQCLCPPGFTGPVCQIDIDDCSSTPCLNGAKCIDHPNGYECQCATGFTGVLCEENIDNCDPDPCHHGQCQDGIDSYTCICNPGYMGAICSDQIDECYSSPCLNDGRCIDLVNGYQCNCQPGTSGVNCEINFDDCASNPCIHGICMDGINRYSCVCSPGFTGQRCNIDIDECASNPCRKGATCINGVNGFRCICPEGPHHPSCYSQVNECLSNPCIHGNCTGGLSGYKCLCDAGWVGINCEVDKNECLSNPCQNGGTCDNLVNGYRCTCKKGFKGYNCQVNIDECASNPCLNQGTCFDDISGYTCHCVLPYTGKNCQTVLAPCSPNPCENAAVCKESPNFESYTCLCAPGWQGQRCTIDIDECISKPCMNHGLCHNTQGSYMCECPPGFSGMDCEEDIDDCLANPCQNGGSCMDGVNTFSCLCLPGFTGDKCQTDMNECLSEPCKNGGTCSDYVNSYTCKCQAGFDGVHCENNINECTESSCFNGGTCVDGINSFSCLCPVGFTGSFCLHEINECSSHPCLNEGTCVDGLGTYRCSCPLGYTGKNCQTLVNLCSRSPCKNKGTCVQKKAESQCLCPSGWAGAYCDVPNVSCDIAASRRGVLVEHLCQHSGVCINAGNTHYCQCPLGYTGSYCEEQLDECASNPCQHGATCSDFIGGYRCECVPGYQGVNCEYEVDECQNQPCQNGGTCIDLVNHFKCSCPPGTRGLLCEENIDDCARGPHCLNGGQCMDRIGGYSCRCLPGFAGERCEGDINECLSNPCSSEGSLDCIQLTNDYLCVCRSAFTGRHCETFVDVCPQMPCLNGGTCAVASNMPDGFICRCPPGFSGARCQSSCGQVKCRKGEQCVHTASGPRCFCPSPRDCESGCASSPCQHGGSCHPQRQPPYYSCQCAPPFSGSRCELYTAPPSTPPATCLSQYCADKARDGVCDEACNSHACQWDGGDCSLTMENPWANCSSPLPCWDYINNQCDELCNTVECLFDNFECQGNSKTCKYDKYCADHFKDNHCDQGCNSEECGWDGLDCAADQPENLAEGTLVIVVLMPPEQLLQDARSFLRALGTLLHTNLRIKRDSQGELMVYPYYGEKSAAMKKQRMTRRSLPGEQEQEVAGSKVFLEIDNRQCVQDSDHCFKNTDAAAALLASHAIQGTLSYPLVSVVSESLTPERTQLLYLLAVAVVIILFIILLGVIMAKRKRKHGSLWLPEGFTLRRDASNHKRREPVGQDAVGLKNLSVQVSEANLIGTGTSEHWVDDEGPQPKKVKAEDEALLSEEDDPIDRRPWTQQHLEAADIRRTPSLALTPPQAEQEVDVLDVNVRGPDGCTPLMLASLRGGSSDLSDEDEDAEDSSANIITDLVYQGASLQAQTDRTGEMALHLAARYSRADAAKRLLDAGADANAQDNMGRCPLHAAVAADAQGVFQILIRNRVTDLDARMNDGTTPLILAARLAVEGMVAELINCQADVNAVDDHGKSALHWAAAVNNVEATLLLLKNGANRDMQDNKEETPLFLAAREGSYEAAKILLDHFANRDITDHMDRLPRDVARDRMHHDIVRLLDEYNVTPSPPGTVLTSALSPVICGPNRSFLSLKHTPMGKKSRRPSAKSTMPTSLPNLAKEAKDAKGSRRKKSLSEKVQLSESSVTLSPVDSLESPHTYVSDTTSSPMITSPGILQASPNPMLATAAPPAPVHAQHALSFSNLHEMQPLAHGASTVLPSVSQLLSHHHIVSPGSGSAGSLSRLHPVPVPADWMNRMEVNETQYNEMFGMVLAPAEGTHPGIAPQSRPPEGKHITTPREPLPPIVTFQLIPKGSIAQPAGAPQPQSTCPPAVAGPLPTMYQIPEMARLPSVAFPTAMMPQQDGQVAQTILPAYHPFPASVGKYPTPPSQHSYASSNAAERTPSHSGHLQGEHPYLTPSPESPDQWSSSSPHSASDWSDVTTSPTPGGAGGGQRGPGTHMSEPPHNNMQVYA
# [6] = target: Pro-neuregulin-1, membrane-bound isoform (Homo sapiens) (UniProt Q02297); experiment: small molecules binding neuregulin-1 protein – biochemical, small-molecule microarray, fluorescence 635/667, psychiatric disease protein project, primary screen (AID 1075); settings: NRG1 binding, 635 nm fluorescence, higher = more signal;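 also: score combines 667 nm spot fluorescence with signal to noise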
# Chain of Pro-neuregulin-1, membrane-bound isoform (Homo sapiens) (Q02297 whole entry, looked up, the tested form may be a part, canonical isoform): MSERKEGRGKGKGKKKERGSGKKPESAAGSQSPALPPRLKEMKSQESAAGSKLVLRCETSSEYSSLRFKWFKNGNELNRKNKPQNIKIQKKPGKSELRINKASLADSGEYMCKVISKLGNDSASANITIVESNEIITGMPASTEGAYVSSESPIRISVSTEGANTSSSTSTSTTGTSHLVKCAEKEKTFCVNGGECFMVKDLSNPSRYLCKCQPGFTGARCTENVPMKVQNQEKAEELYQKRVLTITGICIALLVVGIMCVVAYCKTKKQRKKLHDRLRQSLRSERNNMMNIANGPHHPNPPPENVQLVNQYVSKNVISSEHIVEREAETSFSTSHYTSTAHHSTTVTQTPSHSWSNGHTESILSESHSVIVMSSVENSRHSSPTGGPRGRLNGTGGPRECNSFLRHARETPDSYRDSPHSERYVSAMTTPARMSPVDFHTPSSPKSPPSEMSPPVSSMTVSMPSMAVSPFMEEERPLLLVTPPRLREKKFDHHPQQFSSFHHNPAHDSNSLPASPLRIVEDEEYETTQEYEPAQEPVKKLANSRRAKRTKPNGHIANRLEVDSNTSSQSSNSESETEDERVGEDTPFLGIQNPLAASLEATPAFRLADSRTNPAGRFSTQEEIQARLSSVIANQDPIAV
# [7] = test system: Neuregulin-1 EGF-like domain; experiment: small molecules binding NRG1 EGF domain – biochemical, small-molecule microarray, 635 nm fluorescence, primary screen (AID 1081); settings: higher = more signal;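 also: binding of the protein to compounds printed on small-molecule microarray slides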
# [8] = FRG1 expression reporter modulators in myotubes – cell-based, C2C12 myotubes, firefly/Renilla luciferase, luminescence, FRG1 inhibition for FSHD, primary screen (AID 1084); settings: FRG1 promoter luciferase, higher = more signal, called active from +8 up or from −8 down
# [9] = small molecules captured by biotinylated probe aFST – biochemical, small-molecule microarray, fluorescence 635/667, stem cell growth factor project, primary screen (AID 1086); settings: higher = more signal;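 also: score merges 667 nm fluorescence with signal-to-noise of each printed compound spot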
# [10] = binders of probe aHhip on microarray, primary screen, stem cell growth factor project, biochemical, small-molecule microarray, fluorescence 635/667 (AID 1087); settings: higher = more signal;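 also: score merges spot fluorescence at 667nm with spot signal to noise ratio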
smiles,measurement,setting,value
CC(C)C(=C=CC[C@@H](O)c1ccc(OCCO)cc1)C[C@@H](O)COCc1ccccc1,composite z-score,[1],-0.342
same,composite z-score,[2],0.3
same,composite z-score,[3],-0.085
same,composite z-score,[4],-0.376
same,composite z-score,[5],-0.0534
same,composite z-score,[6],-0.849
same,composite z-score,[7],0.449
same,z-score,[8],-1.74 (inactive)
same,composite z-score,[9],-0.0716
same,composite z-score,[10],-0.0994
Cc1ccc([C@@H]2C[C@@H](Sc3ccccc3)[C@H](C(=O)O)CN2S(=O)(=O)c2ccc(C)cc2)cc1,composite z-score,[1],-0.0057
same,composite z-score,[2],0.414
same,composite z-score,[3],0.0512
same,composite z-score,[4],0.983
same,composite z-score,[5],1.59
same,composite z-score,[6],1.57
same,composite z-score,[7],1.35
same,z-score,[8],-3.65 (inactive)
same,composite z-score,[9],0.936
same,composite z-score,[10],0.0373
[N-]=[N+]=Nc1ccccc1[C@@H]1OC(c2ccc(OCCCO)cc2)=N[C@]1(CCS(=O)(=O)c1ccccc1)C(N)=O,composite z-score,[1],0.109
same,composite z-score,[2],-0.0445
same,composite z-score,[3],0.29
same,composite z-score,[4],0.829
same,composite z-score,[5],1.58
same,composite z-score,[6],1.63
same,composite z-score,[7],1.23
same,z-score,[8],1.14 (inactive)
same,composite z-score,[9],2.08
same,composite z-score,[10],-0.213
CN1C(=O)C2C=CC(C(O)c3ccco3)N(Nc3ccccc3)C2C1=O (stereo not given),composite z-score,[1],0.034
same,composite z-score,[2],0.438
same,composite z-score,[3],0.0772
same,composite z-score,[4],0.321
same,composite z-score,[5],1.06
same,composite z-score,[6],1.51
same,composite z-score,[7],1.28
same,z-score,[8],0.0122 (inactive)
same,composite z-score,[9],-0.104
same,composite z-score,[10],-0.0581
C#C[C@H](O[Si](C#Cc1ccc(Oc2ccccc2)cc1)(C(C)C)C(C)C)c1ccccc1,composite z-score,[1],-0.247
same,composite z-score,[2],1.27
same,composite z-score,[3],-0.0613
same,composite z-score,[4],0.853
same,composite z-score,[5],1.25
same,composite z-score,[6],0.206
same,composite z-score,[7],0.801
same,z-score,[8],0.297 (inactive)
same,composite z-score,[9],0.315
same,composite z-score,[10],-0.0994
O=C1c2ccccc2[C@](Cc2ccccc2I)(C(=O)NCCN2CCOCC2)[C@H](c2ccc(CO)cc2)N1C1CCCCC1,composite z-score,[1],0.446
same,composite z-score,[2],0.473
same,composite z-score,[3],-0.0181
same,composite z-score,[4],0.352
same,composite z-score,[5],1.39
same,composite z-score,[6],0.738
same,composite z-score,[7],1.22
same,z-score,[8],-4.42 (inactive)
same,composite z-score,[9],1.19
same,composite z-score,[10],0.259
COc1ccc(C#Cc2ccc3c(c2)[C@]2(C(=O)N3)[C@H](C(=O)NC[C@H](O)c3ccccc3)[C@H]3C(=O)O[C@H](c4ccccc4)[C@H](c4ccccc4)N3[C@@H]2c2ccc(O)cc2)cc1,composite z-score,[1],-0.384
same,composite z-score,[2],0.736
same,composite z-score,[3],-0.0824
same,composite z-score,[4],0.857
same,composite z-score,[5],1.2
same,composite z-score,[6],1.52
same,composite z-score,[7],1.34
same,z-score,[8],0.254 (inactive)
same,composite z-score,[9],0.243
same,composite z-score,[10],-0.201
CCOC(=O)C1=CC[C@@H](c2ccccc2)N(S(=O)(=O)c2ccc(C)cc2)[C@H]1c1ccccc1C,composite z-score,[1],0.158
same,composite z-score,[2],-0.0515
same,composite z-score,[3],-0.0895
same,composite z-score,[4],0.49
same,composite z-score,[5],1.47
same,composite z-score,[6],0.393
same,composite z-score,[7],0.714
same,z-score,[8],-3.47 (inactive)
same,composite z-score,[9],0.789
same,composite z-score,[10],0.115
CO[C@H]1O[C@H](CO)[C@@H](OC(=O)Nc2ccccc2)[C@H](OC(=O)Nc2ccccc2)[C@@H]1OC(=O)Nc1ccccc1,composite z-score,[1],-0.29
same,composite z-score,[2],0.692
same,composite z-score,[3],0.205
same,composite z-score,[4],0.784
same,composite z-score,[5],1.3
same,composite z-score,[6],1.45
same,composite z-score,[7],1.37
same,z-score,[8],1.89 (inactive)
same,composite z-score,[9],1.05
same,composite z-score,[10],-0.546
CC1CC/C=C\[C@H]2OC34C=CCN(Cc5ccccc5)C(=O)[C@H]3N(CCCO)C(=O)[C@@H]4C2C(=O)O1 (stereo not given in full),composite z-score,[1],0.291
same,composite z-score,[2],0.141
same,composite z-score,[3],-0.118
same,composite z-score,[4],-0.365
same,composite z-score,[5],-0.557
same,composite z-score,[6],0.909
same,composite z-score,[7],1.48
same,z-score,[8],0.242 (inactive)
same,composite z-score,[9],-0.662
same,composite z-score,[10],-0.0645
CCC[C@@H]1C[C@@]1(CCC)[C@@H](NC(=O)c1ccccc1)c1cccc(Cl)c1,composite z-score,[1],1.63
same,composite z-score,[2],0.249
same,composite z-score,[3],0.783
same,composite z-score,[4],0.948
same,composite z-score,[5],1.47
same,composite z-score,[6],0.753
same,composite z-score,[7],1.09
same,z-score,[8],0.379 (inactive)
same,composite z-score,[9],2.29
same,composite z-score,[10],0.53
CCOC(=O)C[C@H]1[C@H](OC(=O)c2ccc(C(=O)c3ccccc3)cc2)[C@@H](NC(=O)c2ccc3ccccc3n2)c2cc(OCCCO)ccc2N1C(=O)c1ccccc1,composite z-score,[1],-0.384
same,composite z-score,[2],0.264
same,composite z-score,[3],0.0498
same,composite z-score,[4],1.03
same,composite z-score,[5],0.454
same,composite z-score,[6],0.45
same,composite z-score,[7],0.975
same,z-score,[8],0.823 (inactive)
same,composite z-score,[9],0.493
same,composite z-score,[10],-0.243
CN(C)CCCCCCNC(=O)[C@@H]1C[C@@H]2C(=O)N[C@@H](Cc3ccccc3)C(=O)N2[C@@H]1c1ccc(O)cc1,composite z-score,[1],0.361
same,composite z-score,[2],1.57
same,composite z-score,[3],0.0127
same,composite z-score,[4],0.439
same,composite z-score,[5],0.644
same,composite z-score,[6],1.07
same,composite z-score,[7],1.42
same,z-score,[8],3.06 (inactive)
same,composite z-score,[9],0.901
same,composite z-score,[10],-0.0196
C=CC[C@]1(C(=O)NCCCOC)N=C(c2ccc(OCCCO)cc2)O[C@H]1c1ccccc1CN=[N+]=[N-],composite z-score,[1],1.07
same,composite z-score,[2],0.717
same,composite z-score,[3],-0.0981
same,composite z-score,[4],0.807
same,composite z-score,[5],1.49
same,composite z-score,[6],1.3
same,composite z-score,[7],1.08
same,z-score,[8],0.373 (inactive)
same,composite z-score,[9],0.952
same,composite z-score,[10],0.335
O=C1C[C@@](C(=O)NCC(F)(F)F)(c2ccc([N+](=O)[O-])cc2)[C@@H](c2ccc(CO)cc2I)N1C1CCCCC1,composite z-score,[1],-0.0205
same,composite z-score,[2],0.95
same,composite z-score,[3],-0.0257
same,composite z-score,[4],0.19
same,composite z-score,[5],1.46
same,composite z-score,[6],0.811
same,composite z-score,[7],1.24
same,z-score,[8],0.467 (inactive)
same,composite z-score,[9],0.414
same,composite z-score,[10],-0.0994
CCC(CC)C(O)C1C=CC2C(=O)NC(=O)C2N1Nc1ccccn1 (stereo not given),composite z-score,[1],-0.164
same,composite z-score,[2],0.247
same,composite z-score,[3],0.0119
same,composite z-score,[4],0.368
same,composite z-score,[5],0.795
same,composite z-score,[6],0.675
same,composite z-score,[7],1.12
same,z-score,[8],0.32 (inactive)
same,composite z-score,[9],0.305
same,composite z-score,[10],0.0139
CC(C)N1C(=O)[C@@]2(Cc3ccccc31)c1ccccc1C(=O)N(Cc1ccccc1Cl)[C@H]2c1ccc(CO)cc1,composite z-score,[1],-0.0423
same,composite z-score,[2],-0.149
same,composite z-score,[3],-0.177
same,composite z-score,[4],-0.272
same,composite z-score,[5],-0.791
same,composite z-score,[6],-0.371
same,composite z-score,[7],0.0118
same,z-score,[8],-0.426 (inactive)
same,composite z-score,[9],-0.377
same,composite z-score,[10],-0.319
